This is a sample that favours compounds with a hit; in the whole collection about 8.7% have one here.
BAZ2B block: qHTS Assay for Inhibitors of BAZ2B; actives 4.4% (n = 360,000); AID 504333, 2011; AlphaScreen BAZ2B-H3K14Ac peptide displacement; Potency, µM (highest dose often 114 µM), without a hit: at the top dose activity change, negative = inhibition, actives largely listed as inhibitors; also: % is scaled to controls: 0 for no effect and ±100 for the full control effect; nearly all actives have a fitted effect of over 60% in size
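Compounds, titrated to a top concentration of 110 uM, were incubated 30 min at room temperature with preformed BAZ2B/acetyl-K14 H3 peptide complex (50 nM each). Proximity signal was measured by AlphaScreen after 20 min with beads.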
Sfp PPTase inh: qHTS Assay for Inhibitors of Bacillus subtilis Sfp phosphopantetheinyl transferase (PPTase); Potency, µM, inactives show largest response in the series, negative = inhibition, hits mostly inhibitors; AID 1490, 2009; Biochemical Sfp PPTase activity, qHTS; actives 3.5% (n = 310,000); 4'-phosphopantetheinyl transferase ffp (Bacillus subtilis), Q9F4F7;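 also: the enzyme is Sfp with the accession as filed and its product quenches rhodamine fluorescence; 0% = enzyme reaction without inhibitor and -100% = no enzyme wells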
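After 15 min at room temperature with compound, 15 nM Sfp received 5 uM rhodamine-CoA plus 12.5 uM BHQ-2-ybbR (50 mM Hepes pH 7.6, 10 mM MgCl2). Rate came from the fluorescence difference over 30 min, ex 525/em 598 nm.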
JMJD2A Tudor inh: qHTS Assay for Inhibitors of JMJD2A-Tudor Domain; AlphaScreen JMJD2A-Tudor / H3K4me3 peptide binding; Lysine-specific demethylase 4A (Homo sapiens), O75164; Potency, µM (series often up to 114 µM), for the others: top-dose activity change, negative = inhibition, actives largely listed as inhibitors; actives 4.4% (n = 390,000); also: % is scaled to controls: 0 for no effect and ±100 for the full control effect; nearly all actives have a fitted effect of over 50% in size
HP1b binding inh: HTS for Inhibitors of HP1-beta Chromodomain Interactions with Methylated Histone Tails; AlphaScreen HP1-beta / biotin-H3K9me3 peptide binding; Potency, µM (highest dose often 114 µM), without a hit: top-dose activity change, negative = inhibition, hits mostly inhibitors; actives 0.56% (n = 390,000); AID 540317, 2011; also: nearly all actives have a fitted effect of over 70% in size
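AlphaScreen: HP1-beta (50 nM) preformed 30 min with biotin-H3(1-18)K9me3 peptide (50 nM) in PBS pH 7.4, 0.01% Tween-20. Compound added for 30 min at RT, then streptavidin donor/nickel chelate acceptor beads (10 ug/mL) for 30 min.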
ALOX12 inh: Primary qHTS assay for inhibitors of human arachidonate 12S-lipoxygenase (ALOX12): Round 2. Polyunsaturated fatty acid lipoxygenase ALOX12 (Homo sapiens), P18054. AID 1671190, 2021. actives 1.1% (n = 580,000). Potency, µM (top dose mostly 108 µM), inactives show at the highest dose activity change, negative = inhibition, most hits filed as inhibitors. purified 12hLO, xylenol orange hydroperoxide absorbance; also: % is scaled to controls: 0 for no effect and ±100 for the full control effect
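Hydroperoxide product was detected by ferrous iron/xylenol orange as the 573 to 405 nm absorbance ratio. Arachidonic acid at 40 uM (final) was turned over for 30 min at room temperature by 150 nM human 12hLO, pH 7.0 Hepes buffer, after 15 min compound preincubation.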
G9a block: qHTS Assay for Inhibitors of Histone Lysine Methyltransferase G9a | G9a H3K9 monomethylation, AlphaScreen, 2 h | Potency, µM (doses to about 102 µM), without a hit: at the top dose activity, negative = inhibition, usual class: inhibitors | actives 8.8% (n = 350,000) | AID 504332, 2011; also: % is scaled to controls: 0 for no effect and ±100 for the full control effect; nearly all actives have a fitted effect of over 75% in size
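Step 1: enzyme (final 20 nM) with compound, 15 min RT. Step 2: substrate peptide 500 nM and SAM 20 uM, 2 h RT. Step 3: anti-H3K9me1 antibody and AlphaScreen beads, 10 min, then plate read.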
* = called active by the depositor; u = inconclusive; x = not tested or not shown; [ ] = another dose, or the depositor's remark. Calls follow the shape of the dose curve; as a rule, active = well fitted curve in the direction sought with a large enough effect; inconclusive = small, poorly fitted or top-dose-only effect, or another doubt; inactive = no such curve, though single readings can be large; an effect the other way counts as inactive or inconclusive. Potency is read from the fitted curve at half-maximal effect.

SMILES	BAZ2B block	Sfp PPTase inh	JMJD2A Tudor inh	HP1b binding inh	ALOX12 inh	G9a block
COc1cc2sc3cc(NCCCN4CCOCC4)ccc3c(=O)c2cc1OC	x	x	-30%	30%	-1%	x
Cc1[nH]c2ccccc2c1C1c2ccccc2C(=O)N1CC(=O)N1CCN(C=O)CC1 (centres undefined)	x	x	x	x	-10%	x
CC(C)NC(=O)C(C)Sc1nnc(NC2CC2)s1 (centres undefined)	x	x	x	x	-2%	x
COc1ccc(CCN(C)C(=O)c2cc(-c3ccccc3)nc3ccccc23)cc1OC	u	-15%	-9%	25%	-1%	40µM*
COc1ccc(CCn2c(=S)[nH]c3cc(C(=O)N4CCOCC4)ccc3c2=O)cc1OC	-26%	-18%	-22%	16%	u	8.9µM*
Cc1cc([N+](=O)[O-])cc(/C=N/n2c(C)nc3ccccc3c2=O)c1O	79µM*	19%	u	33%	u	-37%
COc1ccc(-n2c(CN3CCC(C(N)=O)CC3)nc3ccc([N+](=O)[O-])cc3c2=O)c(OC)c1	u	4%	-19%	33%	15%	56µM*
CC(Sc1c(Cl)cccc1Cl)C(=O)NC(N)=O (centres undefined)	x	x	x	x	-3%	x
COc1ccc(N2C(=O)/C(=C/c3ccc([N+](=O)[O-])cc3)N=C2C)c(OC)c1	-15%	1%	-23%	-9%	-2%	u
O=C(O)CNS(=O)(=O)c1c(Cl)cccc1Cl	-1%	4%	14µM*	19%	u	5%
O=C(O)c1ccccc1-c1ccc(C=c2sc3nc4cc(Br)cnc4n3c2=O)o1	x	x	x	x	7.9µM*	x
COC(=O)CNC(=O)C(Cc1c[nH]c2ccccc12)NC(=O)Oc1ccccc1 (centres undefined)	0.71µM*	5%	2%	14%	-1%	x
COc1ccc(Nc2c(-c3ccc(OC)cc3)nc3cnccn23)cc1	u	2%	u	-10%	u	u
O=[N+]([O-])c1ccc(-c2csc(N/N=C/c3cccnc3)n2)cc1	u	-3%	-17%	4%	u	x
CSc1nc(=S)cc(C)[nH]1	3%	35µM*	25µM*	u	u	x
C=CCNc1nc(C(=O)OC(C)C(=O)c2ccc3c(c2)CCC3)cs1 (centres undefined)	x	x	x	x	-33%	x
COC(=O)CSCc1nc2ccccc2[nH]c1=O	-20%	-29%	-23%	21%	u	20µM*
Cc1cc(C(=O)NC(Cc2ccccc2)C(=O)O)c(C)o1 (centres undefined)	-33%	12%	-16%	-11%	-9%	71µM*
COCCn1cnc2ccc(-c3ccc4c(ccn4C)c3)nc2c1=O	x	x	x	x	-27%[176 µM]	x
c1cncc(-c2ccc3ncnc(NCc4ccc5c(c4)OCO5)c3c2)c1	-30%	x	-33%	26%	-9%	0%[12.7 µM]
Nc1c(N(Cc2ccco2)C(=O)Cc2c(F)cccc2Cl)c(=O)[nH]c(=O)n1Cc1ccccc1	x	x	x	x	-18%	x
CCn1nc(C(=O)Nc2cccc3ncccc23)c2ccccc2c1=O	x	x	x	x	-1%	x

Assay outcomes (PubChem)
